This passage reports growth results from PubChem BioAssay (NCI).

The structures appear in SMILES notation. About 83,000 compounds went through this panel and 20% of them were active in at least one assay; those are over-represented in the sample as a whole.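 Note: values are percent growth. 100 is the growth of untreated cells, values between 100 and 0 indicate rising inhibition; between -100 and 0 indicates cell death.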 Active and inactive are the calls of the source. The calls were made as follows: active = growth percent below 10; inactive = the rest.

The test system of this assay is ACHN renal. The assay can be described thus: NCI-60 one-dose screen, 48 h (100 = growth as untreated, 0 = no growth, -100 = all killed). The settings on record: 10 µM unless noted.
For `COC(=O)CCc1c[nH]c2ccc(N(CCCl)CCCl)cc12`, the growth is 12.6% (inactive). Under `Nc1c(F)cc(-c2nc3cc(F)ccc3[se]2)cc1F` stands 68.7% (inactive); under `COC(=O)[C@@]1(C)CC[C@]2(C)CC[C@]3(C)C4=CC=C5C(=CC(=O)C(O)=C5C)[C@]4(C)CC[C@@]3(C)[C@@H]2C1`, -100% (active).

For `COC(=O)[C@@H](C)C[C@H](Cc1ccccc1)NC(=O)c1nc([C@@H](C[C@H](C(C)C)N(C)C(=O)[C@@H](NC(=O)[C@H]2CCCCN2C)C(C)C)OC(C)=O)sc1C`, the growth was 24.5% (inactive).

In the case of `CC(=O)O[C@H](C[C@H](C(C)C)N(C)C(=O)[C@@H](NC(=O)[C@H]1CCCN1C)C(C)C)c1nc(C(=O)N[C@@H](Cc2ccccc2)C[C@H](C)C(=O)O)c(C)s1`, the growth is 26.7% (inactive). For `CCOC(=O)[C@@H](C)C[C@H](Cc1ccccc1)NC(=O)c1csc([C@@H](C[C@H](C(C)C)N(C)C(=O)[C@H](CCC(C)C)NC(=O)[C@H]2CCCCN2C)OC(C)=O)n1`, the growth was 9.24% (active). As for `COC(=O)C12CC(NC(=O)c3csc([C@@H](C[C@H](C(C)C)N(C)C(=O)[C@@H](NC(=O)[C@H]4CCCCN4C)C(C)C)OC(C)=O)n3)(C1)C2`, the growth was 22.9% (inactive).

As for `Clc1ccc2nnnn2n1`, the growth was 43% (inactive). Under `CC[C@H](C)[C@H](NC(=O)[C@H]1CCCCN1C)C(=O)N(C)[C@H](C[C@@H](O)c1nc(C(=O)N[C@@H](Cc2ccccc2)C[C@H](C)C(=O)O)cs1)C(C)C` stands 106% (inactive); under `N#C[S-].[Au+].c1ccc(CN2[CH-]N(Cc3ccccc3)C(c3ccccc3)=C2c2ccccc2)cc1`, 2.08% (active).

Turning to `CCCCCCCCCCCCNC(c1ccccc1)C(O)c1ccccc1` (stereo unspecified), the growth was 67.4% (inactive).
